Experiment [1] can be described thus: compounds binding Alexa647 anti-His antibody – biochemical, small-molecule microarray, 635 nm fluorescence, artefact control for SMM control protein annotation, primary screen (AID 1128).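 Further: score merges feature fluorescence with signal-to-noise for each printed compound spot.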 The conditions noted are these: higher = more signal.
Experiment [2] deals with Human papillomavirus type 1a E7 protein (residues 1-88). The experiment can be described thus: HPV1a E7 small-molecule binders, primary screen, biochemical, small-molecule microarray, residues 1-88, 635 nm (AID 1129). The note with it: small-molecule microarray binding, fluorescence 635 nm; higher = more signal.
Experiment [3] has as its target Focal adhesion kinase 1 (Homo sapiens) (UniProt Q05397). As to the kind of experiment: PTK2 protein binding on printed compound slides – biochemical, small-molecule microarray, 635/667 nm fluorescence, BSA, DTT, primary screen (AID 1130).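 Further: composite of spot emission at 667 nm and signal to noise over triplicate slides.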 The conditions noted are these: 635 nm fluorescence, higher = more signal.
Experiment [4] has as its system Fibrinogen (Alexa647-labelled). As to the kind of experiment: Alexa647-fibrinogen binding to printed small molecules – biochemical, small-molecule microarray, 635/667 nm fluorescence, artefact control for SMM control-protein annotation, profiling panel (AID 1131).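 Further: z-score merges 667 nm fluorescence with per-spot signal-to-noise over triplicate slides.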 The conditions noted are these: fibrinogen-A647 binding fluorescence, higher = more signal.
The target of experiment [5] is Follistatin (Homo sapiens) (UniProt P19883). The experiment can be described thus: FST protein binding to printed compounds – biochemical, small-molecule microarray, 635/667 nm fluorescence, primary screen (AID 1132). The conditions noted are these: 635 nm fluorescence, higher = more signal.
Experiment [6] concerns the target Fibroblast growth factor 2 (Homo sapiens) (UniProt P09038). The experiment can be described thus: basic fibroblast growth factor binding to printed compounds – biochemical, small-molecule microarray, 635/667 nm fluorescence, primary screen (AID 1133). The conditions noted are these: FGF2, fluorescence 635/667, higher = more signal.
The nature of experiment [7]: JC-1 mitochondrial potential readout, lung cancer cells – cell-based, A549, JC-1 fluorescence, basal, 24 h, 100 nL, profiling panel (AID 1138).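 Further: A549 lung adenocarcinoma cells under basal conditions with no added stimulus; test concentration not given here.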 The conditions noted are these: higher = more signal.
The next experiment concerns Lefty1. The experiment can be described thus: Lefty1 protein binding to printed compounds – biochemical, small-molecule microarray, 635/667 nm fluorescence, primary screen (AID 1139). The note with it: fluorescence 635/667, higher = more signal.
Experiment [8] relates to wheat germ agglutinin (Triticum aestivum), Alexa647-labelled. As to the kind of experiment: Alexa647-WGA lectin binding to printed small molecules – biochemical, small-molecule microarray, 635/667 nm fluorescence, artefact control for SMM control-protein annotation, profiling panel (AID 1140).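 Further: score merges 667 nm feature emission with signal to noise over triplicate slides.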 The conditions noted are these: WGA-A647 binding, 635 nm fluorescence, higher = more signal.

The target of experiment [9] is Luciferin 4-monooxygenase (Photinus pyralis) (UniProt P08659). As to the kind of experiment: inhibition of purified Photinus pyralis luciferase – biochemical, luminescence, purified enzyme, 2006 set, primary screen (AID 1141).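 Further: cell-free assay with purified firefly luciferase at 100 ng per well in PBS; test concentration not given here.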 The conditions noted are these: purified firefly luciferase, SteadyGlo luminescence, 30 min; higher = more signal, called active from +8 up or from −8 down.

Activity calls are given as the source filed them.

Sequence of Luciferin 4-monooxygenase (Photinus pyralis) (P08659 whole entry, looked up): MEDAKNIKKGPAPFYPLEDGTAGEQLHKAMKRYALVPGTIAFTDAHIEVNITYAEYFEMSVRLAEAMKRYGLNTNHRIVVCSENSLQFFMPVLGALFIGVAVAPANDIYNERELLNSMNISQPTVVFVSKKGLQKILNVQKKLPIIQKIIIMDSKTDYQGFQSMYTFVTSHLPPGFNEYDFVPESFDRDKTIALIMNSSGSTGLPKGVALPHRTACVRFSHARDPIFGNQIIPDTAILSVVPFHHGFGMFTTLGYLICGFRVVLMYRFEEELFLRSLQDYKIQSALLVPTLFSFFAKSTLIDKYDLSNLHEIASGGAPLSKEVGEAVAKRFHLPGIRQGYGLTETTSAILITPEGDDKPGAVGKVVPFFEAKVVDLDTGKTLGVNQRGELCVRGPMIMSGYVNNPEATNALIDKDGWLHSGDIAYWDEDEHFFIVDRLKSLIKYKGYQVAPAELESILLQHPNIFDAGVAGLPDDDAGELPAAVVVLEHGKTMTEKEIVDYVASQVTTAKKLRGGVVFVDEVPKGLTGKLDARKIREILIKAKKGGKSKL
Sequence of Fibroblast growth factor 2 (Homo sapiens) (P09038 whole entry, looked up): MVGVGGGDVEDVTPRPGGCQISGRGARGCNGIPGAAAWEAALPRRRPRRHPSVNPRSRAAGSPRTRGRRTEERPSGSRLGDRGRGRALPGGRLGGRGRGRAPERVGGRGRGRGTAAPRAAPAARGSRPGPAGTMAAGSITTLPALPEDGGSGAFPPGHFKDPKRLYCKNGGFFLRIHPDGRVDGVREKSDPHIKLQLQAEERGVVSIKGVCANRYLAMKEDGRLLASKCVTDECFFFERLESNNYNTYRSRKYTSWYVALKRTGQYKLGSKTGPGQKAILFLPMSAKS
Sequence of Focal adhesion kinase 1 (Homo sapiens) (Q05397 whole entry, looked up): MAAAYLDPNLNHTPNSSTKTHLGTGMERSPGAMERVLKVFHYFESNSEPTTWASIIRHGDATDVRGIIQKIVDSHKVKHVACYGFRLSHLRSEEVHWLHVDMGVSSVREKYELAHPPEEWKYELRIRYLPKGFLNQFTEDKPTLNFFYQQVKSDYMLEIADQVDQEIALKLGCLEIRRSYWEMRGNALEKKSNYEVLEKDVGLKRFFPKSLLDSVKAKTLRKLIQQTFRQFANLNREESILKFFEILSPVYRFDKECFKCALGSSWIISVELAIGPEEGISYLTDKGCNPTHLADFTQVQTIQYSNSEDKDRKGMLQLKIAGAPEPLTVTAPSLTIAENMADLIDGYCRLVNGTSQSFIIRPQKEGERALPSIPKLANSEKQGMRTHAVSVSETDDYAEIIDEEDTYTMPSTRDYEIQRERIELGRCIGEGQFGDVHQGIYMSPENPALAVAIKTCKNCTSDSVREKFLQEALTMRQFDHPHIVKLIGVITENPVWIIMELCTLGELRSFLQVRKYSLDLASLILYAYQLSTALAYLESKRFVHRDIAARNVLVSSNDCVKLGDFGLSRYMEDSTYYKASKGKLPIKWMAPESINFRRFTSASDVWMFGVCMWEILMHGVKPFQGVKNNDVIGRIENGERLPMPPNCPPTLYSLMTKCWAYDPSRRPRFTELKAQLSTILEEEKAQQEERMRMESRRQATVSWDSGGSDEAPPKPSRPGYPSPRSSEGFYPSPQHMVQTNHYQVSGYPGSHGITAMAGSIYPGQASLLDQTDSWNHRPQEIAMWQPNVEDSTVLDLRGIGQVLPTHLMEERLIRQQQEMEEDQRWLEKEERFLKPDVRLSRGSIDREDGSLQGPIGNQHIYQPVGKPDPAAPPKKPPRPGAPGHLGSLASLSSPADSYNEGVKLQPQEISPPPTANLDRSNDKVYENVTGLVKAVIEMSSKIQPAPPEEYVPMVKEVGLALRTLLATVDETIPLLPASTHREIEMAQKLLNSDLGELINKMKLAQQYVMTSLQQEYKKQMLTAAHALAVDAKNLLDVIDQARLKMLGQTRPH
Sequence of Follistatin (Homo sapiens) (P19883 whole entry, looked up): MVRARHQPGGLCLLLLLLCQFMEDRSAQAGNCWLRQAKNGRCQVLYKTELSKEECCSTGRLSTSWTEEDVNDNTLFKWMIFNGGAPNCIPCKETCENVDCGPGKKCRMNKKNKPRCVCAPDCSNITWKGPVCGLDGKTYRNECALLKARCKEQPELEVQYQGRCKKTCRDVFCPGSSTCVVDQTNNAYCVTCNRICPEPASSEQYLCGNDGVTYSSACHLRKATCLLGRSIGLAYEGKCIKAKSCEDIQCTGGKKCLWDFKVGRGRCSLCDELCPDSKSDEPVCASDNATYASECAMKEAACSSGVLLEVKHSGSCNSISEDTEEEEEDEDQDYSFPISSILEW

Take `CO[C@H]1O[C@H](CO)[C@@H](OC(=O)Nc2ccc(Br)cc2)[C@@H]2OC(=O)[C@H](Cc3cccc(Br)c3)C/C=C/C[C@@H](Cc3cccc(Br)c3)C(=O)O[C@@H]12`: the composite z-score in experiment [1] is 0.144; in experiment [2] it was -0.122; in [3], 0.2; in experiment [4], -0.538; in [5], 0.585; in [6], 0.268. In addition, the composite z-score came out at 0.647 with Lefty1 and 0.616 in [8]. Besides, the z-score in experiment [7] was 1.37; in [9] it was 0.671 (inactive).

On to `O[C@@H](Cc1ccccc1)[C@@H](/C=C/C1CC1)NCc1cccc(Cl)c1`, for which the composite z-score in experiment [1] was 0.183; in [2], -0.431; in experiment [3], 0.314; in experiment [4] it was -1.7; in experiment [5], -1.4; in [6] it was -1.99. Besides, the composite z-score with Lefty1 is -0.717; in experiment [8], 0.204. The values for the z-score in experiment [7] and in experiment [9] were -0.164 and 0.585 (inactive), respectively.

Regarding `C=CCNC(=O)[C@H]1[C@@H]2C(=O)O[C@@H](c3ccccc3)[C@@H](c3ccccc3)N2[C@@H](c2ccc(O)cc2)[C@]12C(=O)Nc1ccc(C#CCCO)cc12`, the composite z-score in experiment [1] is -0.0591; in experiment [2], -0.338; in experiment [3] it was 0.459; in [4] it was -0.297; in [5] it was 0.265; in [6], -0.869. Besides, the composite z-score in the experiment with Lefty1 is 0.358; in [8], -0.48. Also, the z-score in experiment [7] was 0.0152; in [9], 0.361 (inactive).

Regarding `COC(=O)[C@@]1(Cc2ccc(OC)cc2)[C@H]2c3cc(C(=O)N4CCCC4)n(CCCNc4ncc(C(F)(F)F)cc4Cl)c3C[C@H]2CN1C(=O)c1ccccc1`, the composite z-score was 2.65 in experiment [1]; 1.14 in experiment [2]; 1.1 in [3]; 0.768 in experiment [4]; 1.12 in experiment [5]; -0.167 in [6]. Further, the composite z-score in the experiment with Lefty1 is 0.337; in experiment [8], 0.626. Further, the z-score in [7] is -1.51; in experiment [9], 2.54 (inactive).

As for `C#CCN1[C@@H](Cc2ccc(O)cc2)C(=O)O[C@H](Cc2ccccc2)[C@@H]1/C=C/C1CC1`, the composite z-score in experiment [1] was -0.0341; in [2], -0.521; in experiment [3], -0.102; in experiment [4], 0.123; in experiment [5], 0.623; in experiment [6] it was 0.571. Also, the results for the composite z-score (in the experiment on Lefty1; in [8]) were 0.165 and -0.202, respectively. Besides, the z-score in experiment [7] was -1.76; in [9], -0.407 (inactive).

On to `O=C1NC(=O)C2C1C=CC(C(O)c1ccc(I)cc1)N2Nc1ccc(Cl)cc1Cl` (stereo not given), for which the composite z-score was 0.258 in [1]; 1.03 in experiment [2]; 0.741 in experiment [3]; 0.978 in experiment [4]; 0.73 in experiment [5]; -0.451 in experiment [6]. Further, the composite z-score with Lefty1 is -0.199; in [8], 0.661. Besides, the z-score in experiment [7] is 0.535; in [9], -1.33 (inactive).

Take `C=CCNC(=O)[C@@H]1[C@H]2C(=O)O[C@H](c3ccccc3)[C@H](c3ccccc3)N2[C@H](c2ccc(OCCO)cc2)[C@@]12C(=O)N(C(=O)OCCOC)c1ccc(C#CCNC(N)=O)cc12`: the composite z-score in [1] is 1.26; in experiment [2], 1.17; in [3] it was 0.613; in experiment [4], 0.82; in experiment [5] it was 1.38; in [6], 1.34. Moreover, the composite z-score in the experiment with Lefty1 was determined as 0.947; in experiment [8], 0.94. The z-score in [7] is -0.746; in [9], -0.94 (inactive).

As for `O=C1OCCC/C=C\[C@H]2OC34C=CCN(c5ccc6ccccc6c5)C(=O)[C@H]3N(CCCCCO)C(=O)[C@@H]4C12` (stereo not given in full), the composite z-score in [1] was -0.268; in [2], -1.62; in [3] it was -0.24; in experiment [4], -0.582; in experiment [5], -0.472; in experiment [6], -1.06. The composite z-score in the experiment on Lefty1 is -0.343; in experiment [8], -0.753. The z-score in [7] was -0.168; in [9], 0.118 (inactive).

Regarding `COC(=O)[C@@]1(Cc2ccc(OC)cc2)[C@H]2c3cc(C(=O)N4CCCC4)n(CCSCCO)c3C[C@H]2CN1C(=O)c1ccccc1`, the composite z-score in experiment [1] is 2.01; in [2], 1.29; in experiment [3], 0.529; in experiment [4], 0.787; in experiment [5], -0.0598; in experiment [6], -0.254. Besides, the composite z-score with Lefty1 was -0.731; in experiment [8] it was 1.39. For the same molecule, the z-score in [7] was 0.572; in experiment [9] it was 0.644 (inactive).

As to `CC(C)NC(=O)[C@@H]1c2ccccc2C(=O)N(C(C)C)[C@H]1c1ccc(CO)cc1`, the composite z-score in experiment [1] is -1.51; in [2] it was -0.0425; in experiment [3], 0.459; in experiment [4], -0.782; in [5], -0.681; in experiment [6] it was -0.963. The composite z-score with Lefty1 is -0.936; in [8] it was -0.608. Besides, the z-score was 1.58 in experiment [7] and -0.784 (inactive) in [9].

For the molecule `COCC(=C=CC[C@H](O)c1ccccc1OCCO)CCO`, the composite z-score was -0.69 in [1]; 0.268 in experiment [2]; 0.432 in experiment [3]; 0.869 in [4]; 0.992 in [5]; 1.11 in [6]. In addition, the composite z-score with Lefty1 is 1.15; in [8], 1.14. The z-score is 0.417 in experiment [7] and 0.109 (inactive) in experiment [9].

Turning to `Cc1ccc(/C=C/C=O)cc1`, the composite z-score is -0.0082 in experiment [1]; -0.872 in [2]; -0.0083 in [3]; 0.698 in experiment [4]; -0.186 in experiment [5]; -0.245 in experiment [6]. Moreover, the composite z-score is -0.709 with Lefty1 and 0.0368 in experiment [8]. For the same molecule, the z-score in experiment [7] was 0.843; in experiment [9] it was -1.19 (inactive).

With `CC(=O)Nc1cc(Br)ccc1C(=O)NCc1ccccc1`, the composite z-score in experiment [1] is 0.69; in experiment [2], 0.6; in [3], 0.265; in experiment [4], 0.402; in [5], -0.0708; in experiment [6] it was -0.327. In addition, the composite z-score was -0.285 in the experiment on Lefty1 and 0.674 in experiment [8]. The z-score in experiment [7] is 2.26; in [9] it was -0.65 (inactive).

In the case of `[N-]=[N+]=Nc1ccccc1C[C@]1(C(=O)NCc2ccccc2)N=C(c2ccc(OCCCO)cc2)O[C@H]1c1ccccc1N=[N+]=[N-]`, the composite z-score in experiment [1] is 1.88; in experiment [2], 1.16; in [3], 0.414; in [4] it was 1; in [5], 0.547; in [6], -0.165. The composite z-score came out at 0.376 in the experiment with Lefty1 and 0.824 in [8]. For the same molecule, the results for the z-score in [7] and in [9] were 1.08 and -3.77 (inactive), respectively.

Regarding `COC(=O)[C@H](Cc1ccccc1)N[C@H](/C=C/C1CC1)[C@@H](O)Cc1ccccc1`, the composite z-score in experiment [1] was -0.174; in experiment [2], -0.688; in experiment [3] it was -0.295; in experiment [4] it was -1.05; in [5] it was 0.395; in experiment [6], 0.123. Besides, the results for the composite z-score (in the experiment on Lefty1; in experiment [8]) were -0.0264 and 0.0999, respectively. Further, the z-score was -0.0444 in [7] and 0.723 (inactive) in experiment [9].

As for `CCOC(=O)C[C@H]1[C@H](OC(=O)c2cc3ccccc3oc2=O)[C@@H](NC(=O)CC(C)C)c2cc(OCCCO)ccc2N1C(=O)c1ccccc1`, the composite z-score was 0.615 in experiment [1]; 0.926 in experiment [2]; 0.399 in experiment [3]; 0.595 in experiment [4]; 0.478 in experiment [5]; 0.427 in experiment [6]. For the same molecule, the figures for the composite z-score (in the experiment on Lefty1; in experiment [8]) were 0.696 and 0.634, respectively. Besides, the z-score in [7] was -0.399; in [9], -0.291 (inactive).

Take `O=C1C2C=CC(C(O)c3c(F)cccc3Cl)N(Nc3ccccc3F)C2C(=O)N1c1ccccc1` (stereo not given): the composite z-score worked out at 0.236 in experiment [1]; 1.23 in experiment [2]; 0.631 in experiment [3]; 0.926 in experiment [4]; 1.09 in experiment [5]; 0.793 in experiment [6]. Moreover, the results for the composite z-score (in the experiment with Lefty1; in [8]) were -0.199 and 0.702, respectively. Further, the z-score is 0.353 in experiment [7] and -0.059 (inactive) in [9].

(Values after PubChem BioAssay.)
